Test results: PubChem BioAssay AID463173 (ICCB-Longwood Screening Facility, Harvard Medical School, 2010)
About 4,300 (8.3%) of roughly 52,000 compounds were called active. Rule as the data show it: active = survival mostly below about 52% (no sharp cut-off); inactive = mostly above about 56%. This excerpt belongs to a sample that is enriched for actives.

What follows are compounds tested on DeltatarO mutant (assay: S. aureus survival, RN4220 and DeltatarO strains – OD600, teichoic acid synthesis inhibitors, primary screen (AID 463173)). Details: S. aureus RN4220 wild type/DeltatarO growth, OD600, 18 h, hits give low values, screened at 18.75 µg/mL (by protocol).

Structure (SMILES) | survival
O=C1CC(CSc2nnnn2-c2ccccc2)=NN1 | 101% (inactive)
Ic1ccc(Nc2nc3nonc3nc2N/N=C\c2ccco2)cc1 | 53% (inactive)
COc1ccc(CCN(Cc2cc3cc(C)ccc3n3nnnc23)C(=O)N(C)C)cc1OC | 86% (inactive)
Cc1cccc(CNC(=O)C2CCN(c3nnc(-n4c(C)ccc4C)s3)CC2)c1 | 95% (inactive)
COc1ccc(CCNC(=O)c2ccc3c(c2)OCO3)cc1 | 110% (inactive)
CN(C)c1ccc(/C=C(\C#N)c2nc(-c3ccc(Cl)c(Cl)c3)cs2)cc1 | 76% (inactive)
Cc1ccc(CNC(=O)c2cc3c(s2)-c2c(C)cccc2OC3)cc1 | 68% (inactive)
CCOc1ccc(NC(=O)CC2C(=O)N(c3ccccc3)C(=O)N2Cc2ccc3c(c2)OCO3)cc1 (centres undefined) | 79% (inactive)
CCOc1ccc2nc(NC3=NCCC(=O)N3)nc(C)c2c1 | 80% (inactive)
Cc1ccc(-c2cnc(NCc3ccc(C(C)C)cc3)n2C)cc1 | -4% (active)
CC(=O)Nc1c(C)nn(-c2ccccc2)c1N1CCC(C(=O)Nc2cc(F)ccc2F)CC1 | 79% (inactive)
Cc1nn(-c2ccccc2)c2c1N(CCCC(=O)NCc1ccccc1)C(=O)CS2 | 99% (inactive)
COc1cccc(NC(=O)C2CCN(c3ccc(Sc4ccc(C)cc4)nn3)CC2)c1 | 49% (inactive)
COc1ccc(NC(=O)Cn2c(=O)n(-c3ccc(C)c(C)c3)c(=O)c3c(C)c(C)sc32)cc1 | 139% (inactive)
CCc1ccc(OCC(=O)Nc2cc3oc4ccccc4c3cc2OC)c(Br)c1 | 123% (inactive)
Cc1ccc2nc(-c3cccc(Cl)c3)c(Nc3ccc4c(c3)OCO4)n2c1 | 75% (inactive)
CC(C)C(NS(=O)(=O)c1ccccc1)C(C)C | 97% (inactive)
CC(C)S(=O)(=O)c1oc(-c2ccc(F)cc2)nc1S(=O)(=O)c1ccc(F)cc1 | 22% (active)
CCCc1cc(=O)[nH]c(Nc2cc(Cl)cc(Cl)c2)n1 | 6% (active)
Cc1cccc(OCCSc2nc3ccccc3n2CC(=O)N2CCOCC2)c1 | 44% (active)

Structure (SMILES) | survival
CCCN1C(=O)c2[nH]nc(-c3ccc(F)cc3)c2C1c1ccc(O)c(OCC)c1 (centres undefined) | 51% (inactive)
O=C(CSc1nc(-c2ccc(F)cc2)[nH]c1-c1ccc(F)cc1)Nc1ccc2c(c1)OCO2 | 97% (inactive)
CCOc1ccc(-c2cc(NC(=O)Nc3ccccc3C(F)(F)F)c(C(=O)OC)s2)cc1 | 60% (inactive)
O=C(Nc1ccc(Cl)cc1Cl)c1cc(S(=O)(=O)NCc2ccc3c(c2)OCO3)ccc1F | 94% (inactive)
Cc1ccccc1-c1nnc(CN2CCN(c3cccc(C)c3C)CC2)o1 | 61% (inactive)
O=c1ccc(-c2ccccc2)nn1Cc1c(F)cccc1Cl | 55% (inactive)
CCN(Cc1ccccc1)C(=O)CN1C(=O)COc2ccc(S(=O)(=O)N3CCCCCC3)cc21 | 95% (inactive)
CCOc1ccc(NC(=O)C2CC(=O)NC(=Nc3ccc(Cl)c(Cl)c3)S2)cc1 (centres undefined) | 72% (inactive)
COc1cc(NC(=O)c2ccc3c(Cl)c4c(nc3c2)CCC4)cc(OC)c1OC | 62% (inactive)
COc1ccc(Cn2c(CO)cnc2SCc2ccccc2)cc1 | 89% (inactive)
O=C(Nc1nnc(S(=O)(=O)N2CCOCC2)s1)c1ccc(F)cc1 | 78% (inactive)
COc1ccc(NC(=O)Cn2nc(SC)c(S(=O)(=O)c3ccc(C)cc3)c2N)cc1OC | 25% (active)
CCN(CC)C(=O)Cn1c(=O)n(-c2ccc(Cl)c(Cl)c2)c(=O)c2c(C)c(C(=O)N(CC)CC)sc21 | 83% (inactive)
O=C(CSc1nc2c(oc3ccccc32)c(=O)[nH]1)Nc1cccc(Cl)c1 | 37% (active)
CCN(CC)C(=O)c1sc2c(c1C)c(=O)n(-c1ccc(C)c(C)c1)c(=O)n2CC(=O)Nc1ccc(F)cc1 | 92% (inactive)
O=C(CSc1nnc(-c2cccc(F)c2)c(-c2cccc(F)c2)n1)NC1CCCCC1 | 73% (inactive)
COc1ccccc1CNC(=O)CCc1c(C)nn(-c2ccc(N3CCOCC3)nn2)c1C | 80% (inactive)
CCc1ccc(-c2cn3nc(CC)sc3n2)cc1 | 66% (inactive)
COc1ccc(/C=C/c2nc(C#N)c(NC3CCCCC3)o2)cc1OC | 36% (active)
CCCCN(C)CC(O)Cn1cc(/C=C/C(=O)c2ccc(Br)cc2)c2ccccc21 (centres undefined) | 0% (active)

Structure (SMILES) | survival
CCC(=O)C1=C(c2cccc([N+](=O)[O-])c2)N(C(=O)CC)n2c(nnc2C2CCCCC2)S1 | 91% (inactive)
CCCCSc1nnc2c(n1)OC(c1ccc(Br)s1)Nc1ccccc1-2 (centres undefined) | 10% (active)
Cc1oc(-c2ccc(Cl)cc2)nc1CN1CCCC(C(=O)NCc2ccccc2)C1 (centres undefined) | 93% (inactive)
O=C(CSc1nc2ccccc2nc1Cc1ccccc1F)Nc1cccc(C(F)(F)F)c1 | 35% (active)
COc1ccc(S(=O)(=O)C(C)(C)C)cc1 | 78% (inactive)
Cc1ccc2nc(-c3ccc(Cl)c(NC(=O)COc4cccc(C)c4C)c3)oc2c1 | 48% (active)
Cc1ccc(-c2nc(NC(=O)CSc3ccc4ccccc4n3)ns2)cc1 | 77% (inactive)
CCS(=O)(=O)c1ncc(N(Cc2ccc(F)cc2)Cc2ccco2)c(C(=O)Nc2cc(C)ccc2C)n1 | 58% (inactive)
CN(Cc1ccccc1)S(=O)(=O)c1nnc(NC(=O)c2cccc(Cl)c2)s1 | 1% (active)
Cc1ccc(NCc2nnc(SCC(=O)N(Cc3ccccc3)C(C)(C)C)o2)c(C)c1 | 94% (inactive)
CCc1c(C)nc2nc(-c3ccccc3)nn2c1NCc1ccc(C)cc1 | -4% (active)
COc1cc(CN2CCc3nc(Nc4ccc5c(c4)OCCO5)ncc3C2)cc(OC)c1OC | 91% (inactive)
Cc1ccc(C)c(Cn2c(=O)n(Cc3ccccc3)c(=O)c3c2c2cc(C)ccc2n3C)c1 | 78% (inactive)
COc1ccc2oc(=O)c(C(=O)N3CCN(c4ccc(C)cc4)CC3)cc2c1 | 91% (inactive)
Fc1ccc(-c2cc(-c3nc(-c4cccc(Cl)c4)no3)[nH]n2)cc1 | 88% (inactive)
CCOc1ccc(CNCCNC(=O)c2nonc2N)cc1 | 84% (inactive)
Cc1cc(Nc2ccc(Cl)cc2C)nc(-n2nc(C)cc2C)n1 | 74% (inactive)
COc1ccc(Cl)cc1NC(=O)COC(=O)CC(C)(C)CC1=NS(=O)(=O)c2ccccc2N1 | 70% (inactive)
Oc1ccc(NCc2ccccc2OCc2ccccc2)cc1 | 61% (inactive)
